# Data: PubChem BioAssay AID1053180 (Broad Institute, 2014)
# Where “and” joins values, the source holds several entries; their conditions need not be identical. Equal entries are not always repeated. Hit rate of the full screen: of about 9,600 compounds, about 20 (0.2%) were called active.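 The calls were made as follows: active = highest normalized replicate activity of 15 or more, or at least half the replicates reach 15 or more; inactive = neither condition met.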 The entries come from a sample that favours actives as a whole. Some structures have more than one record in an assay (separate samples or runs), and their calls can disagree.
# Experiment: Pax4 mRNA upregulation in alpha cells – RT-PCR, mouse alpha TC1 cells, single point, primary screen (AID 1053180);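 also: Pax4 Ct normalized to GAPDH with activation seen as lower delta delta Ct; plate controls were plate neutral control wells for no effect and Pax4 plasmid positive control for full effect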
# Details: Pax4 mRNA qPCR, 6 days, at 10 µM, stronger effect = higher value, 100% = Pax4 plasmid added at qPCR
row,SMILES,activation
1,O=C(C[C@@H]1CC[C@H]2[C@@H](COC[C@@H](O)CN2C(=O)Cc2ccccc2)O1)NC1Cc2ccccc2C1,0.021% (inactive)
2,Cc1noc(C)c1S(=O)(=O)N(C)C[C@H]1Oc2ccc(NC(=O)c3ccncc3)cc2CC(=O)N([C@H](C)CO)C[C@H]1C,-0.009% (inactive)
3,C[C@H](CO)N1C[C@H](C)[C@H](CN(C)Cc2ccc3c(c2)OCO3)Oc2ccc(NS(=O)(=O)c3cn(C)cn3)cc2CC1=O,0.004% (inactive)
4,N#Cc1cccc(-c2ccc(C3[C@@H]4CN(Cc5ccccc5)C[C@H]3N4)cc2)c1 (stereo partly drawn),2.74% (inactive) and 0.113% (inactive)
5,COc1ccc2c3c([nH]c2c1)[C@@H](CO)NCC31CN(Cc2cc(F)ccc2F)C1,0.0025% (inactive)
6,COc1cccc(-c2ccc3c(c2)[C@@H]2[C@@H](CCN2S(=O)(=O)C2=NC(C)C=N2)[C@H](CO)N3C)c1 (stereo partly drawn),0.001% (inactive)
7,CN(C)C(=O)C[C@H]1C[C@@H]2c3cc(NC(=O)Nc4ccc(F)cc4)ccc3O[C@@H]2[C@@H](CO)O1,0.013% (inactive)
8,N#C[C@@H]1[C@@H](c2ccccc2-c2cccc(F)c2)[C@H](CO)N1C(=O)C1CC1,0.0185% (inactive)
9,O=C(C[C@@H]1CC[C@@H]2[C@H](COC[C@@H](O)CN2Cc2cc(F)ccc2F)O1)NCc1ccc(Oc2ccccc2)cc1,0.098% (inactive)
10,O=C(C[C@@H]1C[C@@H]2c3cc(NS(=O)(=O)c4ccc(F)cc4)ccc3O[C@@H]2[C@@H](CO)O1)N1CCc2ccccc2C1,0.011% (inactive)
11,O=C(C[C@H]1CC[C@H]2[C@@H](COC[C@@H](O)CN2S(=O)(=O)c2ccc(F)cc2)O1)NCCN1CCCCC1,0.003% (inactive)
12,CN1C(=O)c2cc(NC(=O)c3cscn3)ccc2OC[C@H]2O[C@H](CC(=O)NCc3ccc(Cl)c(Cl)c3)CC[C@@H]21,0.0025% (inactive)
13,C[C@H](CO)N1C[C@H](C)[C@@H](CN(C)Cc2ccccc2)Oc2c(NC(=O)Cc3cn(C)c4ccccc34)cccc2C1=O,13.8% (active)
14,CO[C@H]1CN(C)C(=O)c2ccc(NC(=O)c3nc4ccccc4s3)cc2OC[C@H](C)N(Cc2cccnc2)C[C@@H]1C,0.009% (inactive)
15,Fc1cccc(CN2C[C@@H]3N[C@H](C2)C3c2ccc(/C=C/c3ccccc3)cc2)c1 (stereo partly drawn),3.54% (inactive) and 8.86% (active)
16,Fc1ccccc1-c1ccc(C2[C@@H]3CN(Cc4ccccn4)C[C@H]2N3)cc1 (stereo partly drawn),0.412% (inactive) and 0.0165% (inactive)
17,CN(C)c1ccc2c(c1)[C@@H]1C[C@@H](CC(=O)NC3CCCCC3)O[C@@H](CO)[C@@H]1O2,0.029% (inactive)
18,C[C@H]1CNC(=O)[C@@H](Cc2ccc(C(F)(F)F)cc2)CCn2nncc2COC1,7.98% (active)
19,Cc1ccccc1S(=O)(=O)N1C[C@@H]2N[C@H](C1)C2c1ccc(-c2cccc(C#N)c2)cc1 (stereo partly drawn),0.966% (inactive) and 11.5% (active)
20,COc1ccc(CN2[C@@H]3CN(C(=O)NC(C)C)c4ccccc4[C@@H]3[C@@H]2CO)cc1,-0.0005% (inactive)
21,CNC[C@H]1OCc2cn(nn2)CCCC(=O)N([C@@H](C)CO)C[C@H]1C,0.005% (inactive)
22,Cc1cccc(-c2ccc(C3[C@@H]4CN(C(=O)Nc5ccc(F)cc5)C[C@H]3N4)cc2)c1 (stereo partly drawn),0.272% (inactive)
23,C[C@@H]1CN([C@H](C)CO)C(=O)CCCn2nncc2CO[C@@H]1CN(C)Cc1ccccc1C(=O)O,-0.0005% (inactive)
24,COc1ccc2c3c(n(C)c2c1)[C@H](CO)N(CC1CC1)CC31CN(C(=O)c2ccc3c(c2)OCO3)C1,0.0045% (inactive)

row,SMILES,activation
1,O=C(NC1CCCC1)N[C@H]1C=C[C@H](CC(=O)N2CCOCC2)O[C@H]1CO,0.0045% (inactive)
2,COc1ccccc1-c1ccc([C@H]2[C@@H](CO)N[C@@H]2CNC(=O)C2CC2)cc1,0.001% (inactive)
3,C[C@H](CO)N1C[C@H](C)[C@@H](CN(C)C(=O)c2ccc3ccn(C)c3c2)OCc2cnnn2CCCC1=O,0.0015% (inactive)
4,O=C(C[C@@H]1CC[C@@H]2[C@H](COC[C@@H](O)CN2CCC(F)(F)F)O1)NCc1ccc2c(c1)OCO2,-0.005% (inactive)
5,Cc1ccc(S(=O)(=O)N2C[C@H]3[C@@H](c4ccccc42)[C@@H](CO)N3Cc2cccnc2)cc1,0.002% (inactive)
6,N#Cc1cccc(-c2ccc(C3[C@@H]4CN(C(=O)Nc5ccc(C(F)(F)F)cc5)C[C@H]3N4)cc2)c1 (stereo partly drawn),8.39% (active) and 0.03% (inactive)
7,C[C@@H]1CN([C@H](C)CO)C(=O)c2ccccc2-c2ccccc2CO[C@@H]1CN(C)Cc1ccc2c(c1)OCCN2C,0.075% (inactive)
8,CN(C)C(=O)c1cccc(-c2ccc([C@@H]3[C@@H](CO)N4CCCCN(CC5CCOCC5)C[C@@H]34)cc2)c1,0.001% (inactive)
9,C[C@@H]1CNC(=O)[C@H](Cc2ccc(C(F)(F)F)cc2)CCn2nncc2COC1,0.259% (inactive)
10,N#C[C@@H]1[C@@H](c2ccccc2-c2ccccc2F)[C@H](CO)N1C(=O)Cc1ccccc1,0.001% (inactive)
11,CO[C@H](CN(C)Cc1cc(F)ccc1F)[C@@H](C)CN(C(=O)Nc1ccc(C(F)(F)F)cc1)[C@H](C)CO,0.0245% (inactive)
12,COc1ccc(-c2ccc(C3[C@@H]4CN(S(=O)(=O)c5ccccc5C)C[C@H]3N4)cc2)cc1 (stereo partly drawn),0.369% (inactive) and 0.0145% (inactive)
13,COc1ccc(C(=O)N2C[C@H]3[C@@H](c4ccccc42)[C@@H](CO)N3C(=O)Cc2ccccn2)cc1,0% (inactive)
14,C[C@H](NC(=O)C[C@H]1C=C[C@@H](NC(=O)c2cccnc2)[C@H](CO)O1)c1ccccc1,0.0005% (inactive)
15,C[C@@H]1CN([C@@H](C)CO)C(=O)c2c(c3ccccc3n2C)-c2ccccc2CO[C@H]1CN(C)C(=O)[C@H](Cc1ccccc1)N(C)C,0.0095% (inactive)
16,O=C(O)[C@H]1[C@H](CO)[C@H]2Cn3c(ccc(-c4cccc(F)c4)c3=O)[C@H]2N1C(=O)c1ccccn1,0.0005% (inactive)
17,CNC[C@@H]1Oc2cc(C#Cc3ccccc3OC)ccc2S(=O)(=O)N([C@H](C)CO)C[C@H]1C,10.4% (active)
18,O=C(C[C@@H]1C[C@H]2c3cc(NC(=O)NC4CCCC4)ccc3O[C@H]2[C@H](CO)O1)NCc1ccccc1F,0.02% (inactive)
19,C[C@@H]1CCCCO[C@H](CN(C)Cc2ccncc2)[C@H](C)CN([C@@H](C)CO)C(=O)c2cc(NC(=O)Cc3ccccc3)ccc2O1,-0.0005% (inactive)
20,COc1ccc2c3c(n(C)c2c1)[C@@H](CO)N(C)CC31CCN(C(=O)c2ccc3c(c2)OCO3)CC1,0.0125% (inactive)
21,C[C@H]1CN([C@@H](C)CO)C(=O)c2cc(NS(=O)(=O)c3ccc(F)cc3)ccc2O[C@H]1CN(C)C(=O)Nc1ccccc1,0.002% (inactive)
22,Cn1cnc(S(=O)(=O)N[C@H]2CC[C@H](CC(=O)NCC3CCCCC3)O[C@@H]2CO)c1,-0.0005% (inactive)
23,O=C(Nc1ccc2c(c1)[C@@H]1C[C@@H](CC(=O)N3CCCCC3)O[C@H](CO)[C@@H]1O2)NC1CCCCC1,0.012% (inactive)
24,O=S(=O)(c1ccc(F)cc1)N1C[C@@H]2N[C@H](C1)C2c1ccc(/C=C/c2ccccc2)cc1 (stereo partly drawn),8.33% (active) and 0.035% (inactive)
